# Source: PubChem BioAssay (EPA / NIEHS)
# Active and inactive are the calls of the source. The calls were made as follows: active = hit-call score of the fitted dose curve at least 0.9, where 1 is the maximum; inactive = score below 0.9.
# Columns and labels:
# [1] = read-out: Matrix Metallopeptidase 1 (MMP1), MMP1 (gene 4312); experiment: BSK_hDFCGF_MMP1: BioMAP Diversity Plus: hDFCGF Assay for Matrix Metallopeptidase 1 (MMP1) Biomarker Activity (AID 2283064); settings: primary human foreskin fibroblasts; actives raise or lower the signal
# Method in brief: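 Primary human foreskin fibroblasts exposed to chemicals for 24 h; MMP1 measured by ELISA. Cytotoxicity tracked by SRB staining in parallel cultures; bidirectional fit relative to DMSO.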
# [2] = read-out: Vascular cell adhesion molecule 1 (VCAM1), VCAM1 (gene 7412); experiment: BSK_hDFCGF_VCAM1: BioMAP Diversity Plus: hDFCGF Assay for Vascular cell adhesion molecule 1 (VCAM1) Biomarker Activity (AID 2283065); settings: primary human foreskin fibroblasts; actives raise or lower the signal;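 as to AC50: VCAM-1 protein level quantified by ELISA after 24 h chemical exposure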
# Method in brief: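 ELISA read-out of VCAM-1 on human skin fibroblasts, 24 h post-dose; gain or loss of signal fitted bidirectionally against DMSO baseline.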
# [3] = read-out: Plasminogen activator inhibitor-1 (PAI1), SERPINE1 (gene 5054); experiment: BSK_hDFCGF_PAI1: BioMAP Diversity Plus: hDFCGF Assay for Plasminogen activator inhibitor-1 (PAI1) Biomarker Activity (AID 2283066); settings: primary human foreskin fibroblasts; actives raise or lower the signal
# Method in brief: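 PAI-1 levels, determined by ELISA, served as the endpoint in human foreskin fibroblast cultures exposed to compound for 24 h, with DMSO as baseline.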
# [4] = read-out: Intercellular Adhesion Molecule 1 (ICAM1), ICAM1 (gene 3383); experiment: BSK_KF3CT_ICAM1: BioMAP Diversity Plus: KF3CT Assay for Intercellular Adhesion Molecule 1 (ICAM1) Biomarker Activity (AID 2283067); settings: primary human keratinocytes with fibroblasts; actives raise or lower the signal
# Method in brief: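 ELISA readout of ICAM-1; KF3CT human skin co-culture (keratinocytes + foreskin fibroblasts), 24 h post-dose; gain/loss fit vs DMSO baseline.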
# [5] = read-out: Interferon-gamma inducible Protein 10 (IP10), CXCL10 (gene 3627); experiment: BSK_KF3CT_IP10: BioMAP Diversity Plus: KF3CT Assay for Interferon-gamma inducible Protein 10 (IP10) Biomarker Activity (AID 2283068); settings: primary human keratinocytes with fibroblasts; actives raise or lower the signal
# Method in brief: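 Signal is secreted/surface IP-10 by ELISA in a human primary skin co-culture of keratinocytes and foreskin fibroblasts, taken 24 h post-dosing; DMSO served as negative control.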
# [6] = BSK_KF3CT_SRB: Viability Assessment in the BioMAP Diversity Plus: KF3CT Assay (AID 2283069); settings: primary human keratinocytes with fibroblasts;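 also: total protein by sulforhodamine B staining as a cytotoxicity measure; read 24 h after compound addition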
# Method in brief: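 Human keratinocyte and foreskin fibroblast co-culture exposed to chemical for 24 h. Total protein measured in parallel cultures by 0.1% sulforhodamine B staining after 10% TCA fixation, read at 560 nm; bidirectional fit relative to DMSO.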
# [7] = read-out: Interleukin-1 alpha (IL1a), IL1A (gene 3552); experiment: BSK_KF3CT_IL1a: BioMAP Diversity Plus: KF3CT Assay for Interleukin-1 alpha (IL1a) Biomarker Activity (AID 2283070); settings: primary human keratinocytes with fibroblasts; actives raise or lower the signal
# Method in brief: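 Primary human keratinocyte plus foreskin fibroblast co-culture, dosed and measured at 24 h in 96-well plates. IL-1a level quantified by ELISA; bidirectional fit relative to DMSO.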
# [8] = read-out: TIMP metallopeptidase inhibitor 2 (TIMP2), TIMP2 (gene 7077); experiment: BSK_KF3CT_TIMP2: BioMAP Diversity Plus: KF3CT Assay for TIMP metallopeptidase inhibitor 2 (TIMP2) Biomarker Activity (AID 2283071); settings: primary human keratinocytes with fibroblasts; actives raise or lower the signal
# Method in brief: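 Keratinocyte–fibroblast co-culture, 24 h exposure; TIMP-2 ELISA, DMSO-normalised bidirectional fit. Parallel SRB (0.1%, TCA-fixed, 560 nm) total-protein staining gauges cytotoxicity.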
# [9] = read-out: Transforming growth factor beta 1 (TGFb1), TGFB1 (gene 7040); experiment: BSK_KF3CT_TGFb1: BioMAP Diversity Plus: KF3CT Assay for Transforming growth factor beta 1 (TGFb1) Biomarker Activity (AID 2283072); settings: primary human keratinocytes with fibroblasts; actives raise or lower the signal
# Method in brief: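 Signal changes in either direction, relative to DMSO, define activity here. TGF-b1 is read by ELISA from a human keratinocyte-fibroblast co-culture 24 h post-dose.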
# [10] = read-out: C-C motif chemokine 2 (Homo sapiens) (UniProt P13500); experiment: BSK_KF3CT_MCP1: BioMAP Diversity Plus: KF3CT Assay for Monocyte Chemoattractant Protein 1 (MCP1/CCL2) Biomarker Activity (AID 2283073); settings: primary human keratinocytes with fibroblasts; actives raise or lower the signal
# Method in brief: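 KF3CT skin co-culture (keratinocytes/foreskin fibroblasts), 24 h post-dose; MCP-1 by ELISA; gain/loss of signal fit bidirectionally vs DMSO baseline.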
# [11] = read-out: Matrix Metallopeptidase 9 (MMP9), MMP9 (gene 4318); experiment: BSK_KF3CT_MMP9: BioMAP Diversity Plus: KF3CT Assay for Matrix Metallopeptidase 9 (MMP9) Biomarker Activity (AID 2283074); settings: primary human keratinocytes with fibroblasts; actives raise or lower the signal;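 as to AC50: MMP9 protein level quantified by ELISA in the co-culture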
# Method in brief: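 Human keratinocyte and foreskin fibroblast co-culture exposed to chemicals for 24 h; MMP9 biomarker measured by ELISA, bidirectional fitting relative to DMSO; cytotoxicity tracked by SRB total protein staining in parallel cultures.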
# [12] = read-out: urokinase plasminogen activator (uPA), PLAU (gene 5328); experiment: BSK_KF3CT_uPA: BioMAP Diversity Plus: KF3CT Assay for urokinase plasminogen activator (uPA) Biomarker Activity (AID 2283075); settings: primary human keratinocytes with fibroblasts; actives raise or lower the signal
# Method in brief: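 Primary human keratinocyte/foreskin fibroblast co-culture exposed to chemical; uPA measured by ELISA at 24 h. Bidirectional fit versus DMSO, with parallel SRB total-protein staining for cytotoxicity.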
# CD40, CD40 (gene 958) = experiment: BSK_LPS_CD40: BioMAP Diversity Plus: LPS Assay for CD40 Biomarker Activity (AID 2283076); settings: primary human HUVEC with PBMC; actives raise or lower the signal
# Method in brief: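 ELISA readout of CD40 in HUVEC/PBMC co-culture (BSK_LPS system), 24 h post-dosing; bidirectional curve fit, DMSO baseline; parallel SRB total-protein staining for cytotoxicity.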
# [13] = read-out: E-selectin (Homo sapiens) (UniProt P16581); experiment: BSK_LPS_Eselectin: BioMAP Diversity Plus: LPS Assay for Eselectin Biomarker Activity (AID 2283077); settings: primary human HUVEC with PBMC; actives raise or lower the signal
# Method in brief: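 ELISA readout of E-selectin, 24 h post-dose, HUVEC + PBMC co-culture (LPS system). Gain or loss of signal vs DMSO baseline, bidirectional fit.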
# [14] = read-out: Interleukin-8 (IL8), CXCL8 (gene 3576); experiment: BSK_LPS_IL8: BioMAP Diversity Plus: LPS Assay for Interleukin-8 (IL8) Biomarker Activity (AID 2283078); settings: primary human HUVEC with PBMC; actives raise or lower the signal
# Method in brief: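 HUVEC + PBMC co-culture, LPS-activated; test chemicals dosed, IL-8 read by ELISA at 24 h. Bidirectional curve fit vs DMSO baseline (gain or loss of signal).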
# [15] = BSK_LPS_SRB: Viability Assessment in the BioMAP Diversity Plus: LPS Assay (AID 2283079); settings: primary human HUVEC with PBMC;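 also: total protein by sulforhodamine B absorbance as a cytotoxicity measure; measured one day after compound addition; fitted in both directions against DMSO so loss or gain of signal counts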
# Method in brief: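 HUVEC + PBMC co-culture, LPS-stimulated; compound 24 h. 10% TCA fix, 0.1% SRB stain, A560. Bidirectional fit vs DMSO.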
# [16] = read-out: Interleukin-1 alpha (IL1a), IL1A (gene 3552); experiment: BSK_LPS_IL1a: BioMAP Diversity Plus: LPS Assay for Interleukin-1 alpha (IL1a) Biomarker Activity (AID 2283080); settings: primary human HUVEC with PBMC; actives raise or lower the signal
# Method in brief: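 HUVEC/PBMC co-culture, LPS system; 24 h after dosing; IL-1a by ELISA; gain or loss of signal fitted bidirectionally vs DMSO baseline.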
# [17] = read-out: Monocyte Chemoattractant Protein-1 (MCP1), CCL2 (gene 6347); experiment: BSK_LPS_MCP1: BioMAP Diversity Plus: LPS Assay for Monocyte Chemoattractant Protein-1 (MCP1) Biomarker Activity (AID 2283081); settings: primary human HUVEC with PBMC; actives raise or lower the signal;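 as to AC50: secreted MCP-1 protein quantified by ELISA in culture supernatant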
# Method in brief: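 ELISA read-out of MCP-1 after 24 h chemical dosing of a human umbilical vein endothelial cell/peripheral blood mononuclear cell co-culture stimulated with LPS. Gain or loss of signal fitted relative to DMSO controls.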
# [18] = BSK_LPS_PGE2: BioMAP Diversity Plus: LPS Assay for Prostaglandin E2 (PGE2) Biomarker Activity (AID 2283082); settings: primary human HUVEC with PBMC; actives raise or lower the signal;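 as to AC50: secreted prostaglandin E2 measured by ELISA in LPS-stimulated co-culture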
# Method in brief: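 Endpoint derived from bidirectional curve fitting versus DMSO of ELISA-measured PGE2 in LPS-stimulated human primary vascular co-culture (HUVEC with PBMC) harvested at 24 h.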
# [19] = read-out: Macrophage colony-stimulating factor (MCSF), CSF1 (gene 1435); experiment: BSK_LPS_MCSF: BioMAP Diversity Plus: LPS Assay for Macrophage colony-stimulating factor (MCSF) Biomarker Activity (AID 2283083); settings: primary human HUVEC with PBMC; actives raise or lower the signal
# Method in brief: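 HUVEC + PBMC co-culture (human primary), 24 h post-dose; M-CSF by ELISA; gain/loss of signal fitted bidirectionally vs DMSO baseline.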
# E-selectin (Homo sapiens), sequence (P16581 whole entry, looked up): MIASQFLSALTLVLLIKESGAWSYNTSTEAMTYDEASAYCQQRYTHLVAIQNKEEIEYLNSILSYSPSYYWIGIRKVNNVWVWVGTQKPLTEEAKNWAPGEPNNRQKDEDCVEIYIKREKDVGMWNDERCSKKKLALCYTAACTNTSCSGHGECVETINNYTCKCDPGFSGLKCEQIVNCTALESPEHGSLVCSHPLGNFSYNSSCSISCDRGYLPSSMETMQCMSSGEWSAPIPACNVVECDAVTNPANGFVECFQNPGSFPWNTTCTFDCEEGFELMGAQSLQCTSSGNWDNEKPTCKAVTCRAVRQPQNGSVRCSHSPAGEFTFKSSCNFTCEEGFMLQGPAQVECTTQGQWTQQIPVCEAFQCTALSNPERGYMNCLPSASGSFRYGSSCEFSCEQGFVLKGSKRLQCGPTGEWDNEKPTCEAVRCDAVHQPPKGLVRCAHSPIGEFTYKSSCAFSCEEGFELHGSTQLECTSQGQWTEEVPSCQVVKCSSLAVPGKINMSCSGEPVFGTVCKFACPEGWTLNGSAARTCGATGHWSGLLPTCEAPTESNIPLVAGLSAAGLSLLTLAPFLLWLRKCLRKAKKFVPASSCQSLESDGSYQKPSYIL
structure (smiles),measurement,setting,value
CCCOC(=O)c1cc(O)c(O)c(O)c1,outcome,[1],inactive
same,outcome,[2],inactive
same,outcome,[3],inactive
same,outcome,[4],inactive
same,outcome,[5],inactive
same,outcome,[6],inactive
same,outcome,[7],inactive
same,AC50,[8],1.49 µM (active)
same,AC50,[9],1.53 µM (active)
same,outcome,[10],inactive
same,outcome,[11],inactive
same,AC50,[12],3.97 µM (active)
same,outcome,"CD40, CD40 (gene 958)",inactive
same,outcome,[13],inactive
same,outcome,[14],inactive
same,outcome,[15],inactive
same,outcome,[16],inactive
same,outcome,[17],inactive
same,AC50,[18],4.97 µM (active)
same,outcome,[19],inactive
Clc1ccccc1C(c1ccccc1)(c1ccccc1)n1ccnc1,AC50,[1],7.77 µM (active)
same,AC50,[2],8.14 µM (active)
same,AC50,[3],5.57 µM (active)
same,AC50,[4],11.5 µM (active)
same,AC50,[5],8.61 µM (active)
same,AC50,[6],5.3 µM (active)
same,AC50,[7],10.4 µM (active)
same,AC50,[8],10 µM (active)
same,AC50,[9],6.57 µM (active)
same,AC50,[10],7.25 µM (active)
same,AC50,[11],5.43 µM (active)
same,AC50,[12],9.72 µM (active)
same,AC50,"CD40, CD40 (gene 958)",14.7 µM (active)
same,AC50,[13],30.7 µM (active)
same,AC50,[14],30.9 µM (active)
same,AC50,[15],23.1 µM (active)
same,AC50,[16],30.5 µM (active)
same,AC50,[17],29.7 µM (active)
same,AC50,[18],5.45 µM (active)
same,AC50,[19],28.3 µM (active)
CCCCCCCCCCCC[N+](C)(C)C,AC50,[1],4.94 µM (active)
same,AC50,[2],15.4 µM (active)
same,AC50,[3],20 µM (active)
same,outcome,[4],inactive
same,AC50,[5],36 µM (active)
same,AC50,[6],33.9 µM (active)
same,AC50,[7],32.5 µM (active)
same,AC50,[8],27.8 µM (active)
same,AC50,[9],26.6 µM (active)
same,AC50,[10],29.7 µM (active)
same,AC50,[11],30.7 µM (active)
same,AC50,[12],34 µM (active)
same,AC50,"CD40, CD40 (gene 958)",16.9 µM (active)
same,AC50,[13],20.3 µM (active)
same,AC50,[14],20 µM (active)
same,AC50,[15],25.7 µM (active)
same,AC50,[16],16.6 µM (active)
same,AC50,[17],25.5 µM (active)
same,outcome,[18],inactive
same,AC50,[19],26 µM (active)
